TRAIL sens C8 – viability loss with TRAIL in NB7+C8 cells, primary screen, TRAIL sensitizer project, cell-based, ATPlite luminescence; inhibition (viability loss, TRAIL sensitization), % at 10 µM; 360,000 compounds, 1% hits;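 active means compounds causing at least 50% loss of cell viability in the single-dose screen, relative to plate controls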
SENP8 block-1 – SENP8 protease inhibitors, primary screen, biochemical, luminescence; Sentrin-specific protease 8 (Homo sapiens), Q96LD8; purified SENP8, Z-RLRGG-aminoluciferin cleavage; inhibition, % at 10 µM; 330,000 compounds, 1.2% hits; AID 2540, 2010; in the data active means inhibition above about 50%
Target sequence (Q96LD8 whole entry, looked up): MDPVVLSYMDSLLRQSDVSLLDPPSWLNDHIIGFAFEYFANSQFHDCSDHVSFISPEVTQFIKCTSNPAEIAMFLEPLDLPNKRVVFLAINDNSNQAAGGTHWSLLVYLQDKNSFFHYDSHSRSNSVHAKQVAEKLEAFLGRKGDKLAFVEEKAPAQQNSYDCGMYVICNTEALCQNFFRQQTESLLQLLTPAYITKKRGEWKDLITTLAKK
SENP8 block-2 – human SENP8 protease inhibitors, primary screen, biochemical, fluorescence, Nedd8 protein substrate, uHTS | Sentrin-specific protease 8 (Homo sapiens), Q96LD8 | recombinant SENP8 | inhibition, % at 20 µM | 360,000 compounds, 0.64% hits; in the data active means inhibition mostly above about 40%, no sharp cut-off; inactive means mostly below about 27%
SENP6 block – SENP6 protease inhibitors, primary screen, biochemical, luminescence, uHTS; Sentrin-specific protease 6 (Homo sapiens), Q9GZR1; Recombinant SENP6 catalytic domain, aminoluciferin luminescence; inhibition, % at 10 µM; 330,000 compounds, 1.8% hits; AID 2599, 2010;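 active means inhibition above about 50% at the single tested dose, limit read from the data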
PPC-1+TRAIL kill – compounds killing PPC-1 cancer cells with TRAIL present, primary screen, TRAIL potentiator project, ATPLite luminescence, uHTS | 220,000 compounds, 0.41% hits | PPC-1 cells + TRAIL, ATPLite viability luminescence | cell killing (% activity), % at 4 µM or 5 µM;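 active means cell killing above 50% in the first pass at 4 µM, then a duplicate retest at 5 µM averaging 50% or more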
SENP7 block – SENP7 protease inhibitors, primary screen, biochemical, luminescence, uHTS; recombinant SENP7, Z-RLRGG-aminoluciferin luminescence, 40 min; inhibition, % at 5 µM; 330,000 compounds, 1.5% hits; Sentrin-specific protease 7 (Homo sapiens), Q9BQF6;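 active means inhibition above about 50% at the single test dose, limit read from the data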
Target sequence (Q9BQF6 706-1050 limits assumed): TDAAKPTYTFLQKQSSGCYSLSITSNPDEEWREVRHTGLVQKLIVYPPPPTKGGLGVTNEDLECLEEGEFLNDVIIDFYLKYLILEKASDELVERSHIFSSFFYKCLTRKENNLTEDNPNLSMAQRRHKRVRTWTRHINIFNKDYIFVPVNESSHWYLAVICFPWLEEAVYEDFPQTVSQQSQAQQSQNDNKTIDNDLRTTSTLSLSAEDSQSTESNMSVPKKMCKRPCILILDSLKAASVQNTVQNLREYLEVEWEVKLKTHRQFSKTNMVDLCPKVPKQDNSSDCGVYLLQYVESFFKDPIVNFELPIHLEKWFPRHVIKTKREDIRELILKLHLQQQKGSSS
SENP8 inh conf – human SENP8 protease inhibitors, confirmation, biochemical, Nedd8 protein substrate, single concentration. shares compounds with SENP8 block-2. purified SENP8, Nedd8-AMC/pro-Nedd8 cleavage fluorescence, 30 min. inhibition, % at 25 µM. 1,400 compounds, 15% hits. AID 624319, 2012; in the data active means inhibition mostly above about 39%, no sharp cut-off; inactive means mostly below about 34%
Large screens that a line does not name were inactive (follow-up assays come after a bar, where shown). A selection: hits, their analogues and other compounds. The true share with any hit is near 3%.

CC(=O)/C(=N/Nc1ccc([N+](=O)[O-])cc1)N1CCCc2ccccc21	SENP8 block-2 47 | SENP8 inh conf inactive
COc1ccc(CCNC(=O)CCCn2ncn3c(cc4occc43)c2=O)c(OC)c1	none (no result: PPC-1+TRAIL kill)
O=C1CN(S(=O)(=O)c2cc(Br)ccc2Br)CCN1	none (no result: PPC-1+TRAIL kill)
CC(C)C[C@H](NC(=O)N1c2ccccc2NC(=O)[C@@H]1C(C)C)C(=O)N1CCC[C@@H]1C(=O)O	SENP8 block-2 55.7 (no result: PPC-1+TRAIL kill) | SENP8 inh conf inactive
CC(=O)NN1C(=O)c2ccc3c4c(ccc(c24)C1=O)C(=O)N(NC(C)=O)C3=O	SENP8 block-2 35.0 (no result: PPC-1+TRAIL kill) | SENP8 inh conf 54.4
COc1cc(NC(=O)c2ccc([N+](=O)[O-])o2)ccc1NC(=O)c1ccco1	SENP8 block-2 44 (no result: PPC-1+TRAIL kill) | SENP8 inh conf inactive
CCC(=O)N(c1nnc(SCC(=O)Nc2ccccc2Cl)s1)C1CC1	none (no result: PPC-1+TRAIL kill)
COc1ccc(/C=N/N=C2/CC(C)(C)Cc3n[nH]c(=O)cc32)cc1	SENP8 block-2 44 | SENP8 inh conf inactive
C=CCc1ccc(OC(=O)c2ccccc2)c(OC)c1	SENP8 block-2 48 | SENP8 inh conf inactive
CCn1nc([N+](=O)[O-])c(C(C#N)c2nc3cc(C(F)(F)F)ccc3s2)c(Cl)c1=O (stereo unspecified)	none
NC(=O)CC(NC(=O)c1ccccc1)C(=O)O (stereo unspecified)	SENP8 block-2 42.4 (no result: PPC-1+TRAIL kill) | SENP8 inh conf inactive
COc1ccccc1NC(=O)COc1ccc(/C=N/NS(=O)(=O)c2ccc(C)cc2)cc1	SENP8 block-2 47 | SENP8 inh conf inactive
CC(C)(C)OC(=O)NCc1ccc(CNC(=O)c2[nH]cnc2C(=O)NC2CCN(C(=O)OC(C)(C)C)CC2)cc1	none (no result: PPC-1+TRAIL kill)
CCOC(=O)C1C2C=CC3(CN(Cc4cccs4)C(=O)C13)O2 (stereo unspecified)	SENP8 block-2 45.0 | SENP8 inh conf inactive
Cc1cccc(C)c1NC(=O)C(c1ccccc1OC(F)(F)F)N1CCN(c2ccc(F)cc2)CC1 (stereo unspecified)	none (no result: SENP8 block-1, SENP6 block, PPC-1+TRAIL kill, SENP7 block)
O=C(Nc1cccc(F)c1)c1ccc(-c2cccnc2)c2ccoc12	none (no result: SENP8 block-1, SENP6 block, PPC-1+TRAIL kill, SENP7 block)
Cc1onc(-c2ccccc2Cl)c1C(=O)c1ccccc1	none
COC(=O)C1=C(C)NC(C)=C(C(=O)OC)C1c1ccc(-c2cccc([N+](=O)[O-])c2)o1	SENP8 block-2 47 | SENP8 inh conf inactive
O=C(c1ccco1)N1CCN(C(=S)Nc2ccccc2C(F)(F)F)CC1	none (no result: PPC-1+TRAIL kill)
Cc1cnc(C(=O)Nc2c(-c3ccccc3)[nH][nH]c2=O)cn1	SENP8 block-2 41 (no result: SENP8 block-1, SENP6 block, PPC-1+TRAIL kill, SENP7 block) | SENP8 inh conf 45
CCN(CC)CCNC(=O)c1cc([N+](=O)[O-])c(N(C)C)cc1OC	none
COc1ccc(-n2c(O)c(C=NCc3ccccn3)c3ccccc3c2=O)c(OC)c1	SENP8 block-2 41 | SENP8 inh conf inactive
Cc1nn(C)c(C(=O)N/N=C/c2ccc(Br)cc2)c1Cl	none
CC(=O)/C(=N/Nc1ccccc1[N+](=O)[O-])N1CCCc2ccccc21	SENP8 block-2 41 | SENP8 inh conf inactive
Cc1ccc2nc(SCC(=O)Nc3cccc(F)c3)nc(=O)n2c1	none (no result: PPC-1+TRAIL kill)
CC(=O)Oc1ccc(Cl)cc1/C=C/c1ccc2ccccc2n1	none
C[C@H](CCC(=O)O)[C@H]1CC[C@H]2[C@@H]3CC[C@@H]4C[C@H](O)CC[C@]4(C)[C@H]3CC[C@]12C	SENP8 block-2 64 (no result: PPC-1+TRAIL kill) | SENP8 inh conf inactive
C/C(=N\Nc1nc2ccccc2[nH]1)c1ccc([N+](=O)[O-])cc1	SENP8 block-2 54 | SENP8 inh conf inactive
CC(C)(C)Cc1nc(-c2ccccn2)no1	none
O=C(NCc1ccc(Cl)cc1)c1ccc(CSc2nc3ccncc3[nH]2)cc1	none
c1ccc2[nH]c3cc4ncnc4cc3nc2c1	SENP8 block-2 47.8 | SENP8 inh conf 59.8
CC(=O)N(C)c1ccc(C=C2C=Cc3ccccc32)cc1	none (no result: SENP8 block-1, SENP6 block, PPC-1+TRAIL kill, SENP7 block)
O=C(NCc1cccnc1)Nc1cccc([N+](=O)[O-])c1	none (no result: PPC-1+TRAIL kill)
CC(C)(C)Nc1nc(N2CCCC2)nc(N2CCCC2)n1	SENP8 block-2 44 | SENP8 inh conf inactive
Cc1c(C(=O)N(C)C)sc(NC(=O)c2cc([N+](=O)[O-])cc([N+](=O)[O-])c2)c1C#N	SENP8 block-2 44 | SENP8 inh conf inactive
Cc1nc(-[n+]2nc(-c3ccncc3)nn2-c2ccccc2)sc1C	SENP8 block-2 41 (no result: SENP8 block-1, SENP6 block, PPC-1+TRAIL kill, SENP7 block) | SENP8 inh conf inactive
Cc1[nH]n(-c2ccccc2)c(=O)c1S(=O)(=O)c1ccccc1	SENP8 block-2 71.1 | SENP8 inh conf 43.2
Cc1ccc(C(=O)NCC(=O)OCC(=O)N(CC(C)C)c2c(N)n(Cc3ccccc3)c(=O)[nH]c2=O)s1	none (no result: SENP8 block-1, SENP6 block, PPC-1+TRAIL kill, SENP7 block)
O=C(Nc1c(-c2ccccc2)[nH][nH]c1=O)c1cccc(C(F)(F)F)c1	SENP8 block-2 49 (no result: SENP8 block-1, SENP6 block, PPC-1+TRAIL kill, SENP7 block) | SENP8 inh conf inactive
COc1ccccc1NC(=O)COC(=O)/C=C/c1ccc(OC)c(OC)c1	none (no result: PPC-1+TRAIL kill)
CCCn1nc([N+](=O)[O-])c(C(C#N)c2nc3ccccc3o2)c(Cl)c1=O (stereo unspecified)	SENP8 block-2 42.7 | SENP8 inh conf inactive
CC(NC(=O)c1ccc(Cn2cc([N+](=O)[O-])cn2)o1)c1ccccc1 (stereo unspecified)	SENP8 block-2 49.6 | SENP8 inh conf inactive
Cc1csc(NC(=O)c2cc(C)on2)n1	none (no result: PPC-1+TRAIL kill)
O=C(COc1ccc(Br)cc1)N(Cc1nnc(-c2ccccc2Cl)o1)C1CC1	none (no result: SENP8 block-1, SENP6 block, PPC-1+TRAIL kill, SENP7 block)
CCn1c(CNc2ccc(OC)cc2)nnc1SCC(=O)N1CCCc2ccccc21	none
Cc1ccc(NC(=O)CSCC(=O)NC2(C)CCS(=O)(=O)C2)cc1 (stereo unspecified)	none (no result: PPC-1+TRAIL kill)
COc1ccc(C(=O)CN(C(=O)c2ccc(Cl)cc2)N2C(=O)C3CCCCC3C2=O)cc1 (stereo unspecified)	none
